Target: T1, Cytoplasmic tyrosine-protein kinase BMX (Homo sapiens) (UniProt P51813)
T1 sequence (whole entry): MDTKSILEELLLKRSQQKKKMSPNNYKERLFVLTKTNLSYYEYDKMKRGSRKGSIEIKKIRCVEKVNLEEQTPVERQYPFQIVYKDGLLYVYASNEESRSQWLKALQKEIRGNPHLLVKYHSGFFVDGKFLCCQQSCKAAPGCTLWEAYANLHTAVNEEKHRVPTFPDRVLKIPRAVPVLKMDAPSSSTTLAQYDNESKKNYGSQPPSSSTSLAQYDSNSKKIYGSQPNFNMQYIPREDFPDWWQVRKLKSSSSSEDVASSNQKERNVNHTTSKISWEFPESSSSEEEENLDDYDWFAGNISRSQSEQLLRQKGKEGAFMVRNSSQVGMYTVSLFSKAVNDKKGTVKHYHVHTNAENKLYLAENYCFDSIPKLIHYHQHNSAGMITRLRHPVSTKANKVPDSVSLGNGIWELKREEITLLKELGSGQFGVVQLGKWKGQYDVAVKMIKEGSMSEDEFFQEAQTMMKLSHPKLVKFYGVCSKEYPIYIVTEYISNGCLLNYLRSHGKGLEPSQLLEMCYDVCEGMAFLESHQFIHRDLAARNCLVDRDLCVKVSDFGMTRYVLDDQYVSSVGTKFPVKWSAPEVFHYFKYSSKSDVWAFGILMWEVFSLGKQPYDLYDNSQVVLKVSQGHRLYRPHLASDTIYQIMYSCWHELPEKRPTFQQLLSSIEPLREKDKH
Conditions: at 0.1 µM

SMILES	inhibition
O=C(Nc1n[nH]c2cc(-c3ccc(F)cc3)ccc12)C1CC1	0.57%
CNC(=O)c1cccc(C#Cc2cncnc2Nc2ccc(OCc3cccc(F)c3)c(Cl)c2)c1	-1.48%
COc1cccc(-c2c[nH]c3c(N/N=C/c4ccncc4)ncnc23)c1	8.13%
CCn1c(-c2nonc2N)nc2cnc(Oc3cccc(NC(=O)c4ccc(N(C)C)cc4)c3)cc21	1.63%
COc1ccc(-c2cc3c(N)ncnc3o2)cc1	-2.47%
c1ccc(-c2nc3n(c2-c2ccc4c(c2)OCO4)CCC3)nc1	-1.29%
FC(F)(F)c1cccc(-c2nn3ncccc3c2-c2ccnc(Nc3ccc4c(c3)OCCO4)n2)c1	7.84%
CC(C)COC(=O)c1ccc2c(c1)/C(=C/Nc1ccc(S(N)(=O)=O)cc1)C(=O)N2	0.73%
COc1ccc(-c2nn3ncccc3c2-c2ccnc(Nc3ccc4c(c3)OCCO4)n2)cc1	0.12%
CN1CCC(n2cnc(-c3ccc(F)cc3)c2-c2ccnc(N)n2)CC1	3.52%
N#Cc1c(NC(=O)c2ccc(F)cc2)sc2c1CCCC2	1.31%
COC(=O)Nc1nc2ccc(S(=O)(=O)c3ccc(NC(=O)Nc4cc(C(F)(F)F)ccc4F)cc3)cc2[nH]1	6.6%
NS(=O)(=O)c1ccc(N/N=C2\C(=O)Nc3ccc4ncccc4c32)cc1	6.88%
[O-][S+]1CCN(Cc2ccc(-c3ccc4ncnc(Nc5ccc(OCc6cccc(F)c6)c(Cl)c5)c4c3)o2)CC1	7.13%
Cc1cccc2c1NC(=O)/C2=N\Nc1ccc(S(N)(=O)=O)cc1	-0.08%
CS(=O)(=O)CCNCc1ccc(-c2ccc3ncnc(Nc4ccc(OCc5ccccc5)c(C(F)(F)F)c4)c3c2)o1	2.52%
CC(=O)Nc1cccc(C#Cc2cncnc2Nc2ccc(OCc3cccc(F)c3)c(Cl)c2)c1	0.73%

SMILES	inhibition
Nc1nc(-c2cccc(Cl)c2)c(-c2ccc3ncccc3n2)s1	2.53%
CNC(=O)c1cncc(/C=C/c2ccccc2Cl)c1	1.47%
CCn1c(-c2nonc2N)nc2c(C#CC(C)(C)O)ncc(OC3CCNCC3)c21	3.84%
CCn1c(-c2nonc2N)nc2ccccc21	-0.5%
Cc1ccc(O)cc1Nc1ccnc2cc(-c3ccccn3)ccc12	19.8%
Nc1ncc(-c2cccc(S(N)(=O)=O)c2)c2scc(-c3ccc(F)c(Cl)c3)c12	14.5%
COc1cc2c(cc1Nc1nc(Nc3ccsc3C(N)=O)c3cc[nH]c3n1)N(C(=O)CN(C)C)CCC2(C)C	3.79%
COc1ccc2[nH]c3c4[nH]c5ccc(OC)cc5c4c4c(c3c2c1)C(=O)NC4=O	-2.69%
Fc1ccc(-c2nn3ccccc3c2-c2ccncc2)cc1	-1.75%
COc1ccc(-c2cc(-c3c[nH]nc3-c3ccccn3)ccn2)cc1	-1.41%
c1cc(-c2cnn3nc(N4CCOCC4)ccc23)nc(NC2CC2)n1	0.89%
NS(=O)(=O)c1ccc(Nc2ncc(-c3ccccc3)o2)cc1	0.13%
CCN(CC)S(=O)(=O)c1ccc(OC)c(Nc2ncc(-c3ccccc3)o2)c1	-2.19%
CC(=O)NCc1cccc(C#Cc2cncnc2Nc2ccc(OCc3cccc(F)c3)c(Cl)c2)c1	2.32%
COc1ccc(-c2oc3ncnc(N)c3c2-c2ccc(NC(=O)Nc3cc(C(F)(F)F)ccc3F)cc2)cc1	8.1%
CCn1cc(-c2ccnc3[nH]ccc23)c(-c2cccc(NC(=O)Nc3ccc(OCc4ccccc4)cc3)c2)n1	1.09%

Target: T1, Cytoplasmic tyrosine-protein kinase BMX (Homo sapiens)
Conditions: at 1 µM

SMILES	inhibition
O=C(Nc1n[nH]c2cc(-c3ccc(F)cc3)ccc12)C1CC1	5.89%
CNC(=O)c1cccc(C#Cc2cncnc2Nc2ccc(OCc3cccc(F)c3)c(Cl)c2)c1	1.31%
COc1cccc(-c2c[nH]c3c(N/N=C/c4ccncc4)ncnc23)c1	45.1%
CCn1c(-c2nonc2N)nc2cnc(Oc3cccc(NC(=O)c4ccc(N(C)C)cc4)c3)cc21	1.66%
COc1ccc(-c2cc3c(N)ncnc3o2)cc1	2.73%
c1ccc(-c2nc3n(c2-c2ccc4c(c2)OCO4)CCC3)nc1	1%
FC(F)(F)c1cccc(-c2nn3ncccc3c2-c2ccnc(Nc3ccc4c(c3)OCCO4)n2)c1	29.9%
CC(C)COC(=O)c1ccc2c(c1)/C(=C/Nc1ccc(S(N)(=O)=O)cc1)C(=O)N2	-1.5%
COc1ccc(-c2nn3ncccc3c2-c2ccnc(Nc3ccc4c(c3)OCCO4)n2)cc1	8.65%
CN1CCC(n2cnc(-c3ccc(F)cc3)c2-c2ccnc(N)n2)CC1	4.58%
N#Cc1c(NC(=O)c2ccc(F)cc2)sc2c1CCCC2	0.33%
COC(=O)Nc1nc2ccc(S(=O)(=O)c3ccc(NC(=O)Nc4cc(C(F)(F)F)ccc4F)cc3)cc2[nH]1	5.12%
NS(=O)(=O)c1ccc(N/N=C2\C(=O)Nc3ccc4ncccc4c32)cc1	25.3%
[O-][S+]1CCN(Cc2ccc(-c3ccc4ncnc(Nc5ccc(OCc6cccc(F)c6)c(Cl)c5)c4c3)o2)CC1	7.73%
Cc1cccc2c1NC(=O)/C2=N\Nc1ccc(S(N)(=O)=O)cc1	2.79%
CS(=O)(=O)CCNCc1ccc(-c2ccc3ncnc(Nc4ccc(OCc5ccccc5)c(C(F)(F)F)c4)c3c2)o1	1.86%
CC(=O)Nc1cccc(C#Cc2cncnc2Nc2ccc(OCc3cccc(F)c3)c(Cl)c2)c1	4.15%

SMILES	inhibition
Nc1nc(-c2cccc(Cl)c2)c(-c2ccc3ncccc3n2)s1	5.31%
CNC(=O)c1cncc(/C=C/c2ccccc2Cl)c1	8.42%
CCn1c(-c2nonc2N)nc2c(C#CC(C)(C)O)ncc(OC3CCNCC3)c21	7.52%
CCn1c(-c2nonc2N)nc2ccccc21	3.8%
Cc1ccc(O)cc1Nc1ccnc2cc(-c3ccccn3)ccc12	69.2%
Nc1ncc(-c2cccc(S(N)(=O)=O)c2)c2scc(-c3ccc(F)c(Cl)c3)c12	56.5%
COc1cc2c(cc1Nc1nc(Nc3ccsc3C(N)=O)c3cc[nH]c3n1)N(C(=O)CN(C)C)CCC2(C)C	5.73%
COc1ccc2[nH]c3c4[nH]c5ccc(OC)cc5c4c4c(c3c2c1)C(=O)NC4=O	16.6%
Fc1ccc(-c2nn3ccccc3c2-c2ccncc2)cc1	1.42%
COc1ccc(-c2cc(-c3c[nH]nc3-c3ccccn3)ccn2)cc1	5.27%
c1cc(-c2cnn3nc(N4CCOCC4)ccc23)nc(NC2CC2)n1	2.31%
NS(=O)(=O)c1ccc(Nc2ncc(-c3ccccc3)o2)cc1	5.05%
CCN(CC)S(=O)(=O)c1ccc(OC)c(Nc2ncc(-c3ccccc3)o2)c1	7.38%
CC(=O)NCc1cccc(C#Cc2cncnc2Nc2ccc(OCc3cccc(F)c3)c(Cl)c2)c1	0.07%
COc1ccc(-c2oc3ncnc(N)c3c2-c2ccc(NC(=O)Nc3cc(C(F)(F)F)ccc3F)cc2)cc1	59.5%
CCn1cc(-c2ccnc3[nH]ccc23)c(-c2cccc(NC(=O)Nc3ccc(OCc4ccccc4)cc3)c2)n1	-0.27%

From ChEMBL document CHEMBL1961873, “Compounds: GSK PKIS; Assays: Nanosyn kinase panel” (2012)
